Measured values reported in PubChem BioAssay (Tox21).
Inconclusive results are not listed. Calls of active or inactive are those of the source. Unless noted, the call rests on the fitted dose curve; in most records, active means well fitted curve in the direction sought with a large enough effect in the repeat runs; inconclusive means weak or mixed curves; inactive means no such curve, though single readings can be large; an effect the other way counts as inactive or inconclusive.

Experiments:
[1] = qHTS assay to test for compound auto fluorescence at 535 nm (green) in HEK293 cells (AID 720680)
[2] = qHTS assay to test for compound auto fluorescence at 460 nm (blue) in HEK293 cell free culture (AID 720681)
Procedure, shortened: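 Test compounds were pinned into cell-free culture medium (DMEM with 10% FBS) and fluorescence was read directly at Ex/Em 405/460 nm. Signals were expressed as fluorescence equivalents of triamterene, with DMSO vehicle as control.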

[3] = qHTS assay to test for compound auto fluorescence at 535 nm (green) in HEK293 cell free culture (AID 720682)
Procedure, shortened: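 Green-label autofluorescence (485 nm excitation, 535 nm emission) measured on compound added to cell-free culture medium (DMEM, 10% FBS). Output is expressed relative to fluorescein.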

[4] = qHTS assay to test for compound auto fluorescence at 590 nm (red) in HEK293 cell free culture (AID 720683)
Procedure, shortened: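 Tox21 10K library compounds were pinned into cell-free DMEM with 10% FBS and fluorescence was read at excitation 540 nm. Activity is expressed as Rose Bengal sodium equivalency.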

[5] = qHTS assay to test for compound auto fluorescence at 590 nm (red) in HepG2 cell free culture (AID 720684)
Procedure, shortened: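 Ex 540 / Em 590 nm read of compound in cell-free MEM (10% FBS). Rose Bengal sodium reference.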

[6] = qHTS assay to test for compound auto fluorescence at 535 nm (green) in HepG2 cell free culture (AID 720686)
[7] = qHTS assay to test for compound auto fluorescence at 460 nm (blue) in HepG2 cells (AID 720687)
Procedure, shortened: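 Cells (2,000/well in MEM with 10% FBS) attached overnight at 37 C, then were exposed to compound or DMSO for 1 hr at 37 C, 5% CO2. Fluorescence read at Ex/Em 405/460 nm, expressed as triamterene-equivalent signal.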

[8] = qHTS assay to identify small molecule antagonists of the glucocorticoid receptor (GR) signaling pathway - cell viability counter screen (AID 720693); further: nearly all actives have a fitted effect of over 55% in size
[9] = qHTS assay for identifying genotoxic compounds that show differential cytotoxicity against isogenic chicken DT40 cell lines with known DNA damage response pathways - wild type cell line (AID 743012); further: nearly all actives have a fitted effect of over 60% in size; further: potency means the concentration at half of the fitted maximal effect
Procedure, shortened: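 Viability by ATP luminescence (CellTiter-Glo, 30 min RT) after 40 h compound treatment at 37 C/5% CO2, using 300 parental DNA repair-proficient DT40 cells per well.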

[10] = qHTS assay for identifying genotoxic compounds that show differential cytotoxicity against isogenic chicken DT40 cell lines with known DNA damage response pathways - Rad54/Ku70 mutant cell line (AID 743015); further: nearly all actives have a fitted effect of over 60% in size; further: potency means the concentration at half of the fitted maximal effect
[11] = qHTS assay to identify small molecule antagonists of the androgen receptor (AR) signaling pathway - cell viability counter screen (AID 743033; further: nearly all actives have a fitted effect of over 45% in size)
[12] = qHTS assay to identify small molecule antagonists of the androgen receptor (AR) signaling pathway using the MDA cell line - cell viability counter screen (AID 743041; further: nearly all actives have a fitted effect of over 45% in size)
Procedure, shortened: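 In this qHTS counter assay, fluorescence intensity after CellTiter-Fluor addition indicated viability of MDA-kb2 AR-luc cells given compounds and R1881 for 16 h at 37C.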

[13] = target: Glucocorticoid receptor (Homo sapiens) (UniProt P04150); test: qHTS assay to identify small molecule agonists of the glucocorticoid receptor (GR) signaling pathway (AID 720691; active means well fitted activation curve with a large enough effect in the signal ratio in the repeat runs, not every such curve was filed as active; the % refers to the signal ratio; further: potency means the concentration at half of the fitted maximal effect)
Sequence of Glucocorticoid receptor (Homo sapiens) (P04150 whole entry, looked up): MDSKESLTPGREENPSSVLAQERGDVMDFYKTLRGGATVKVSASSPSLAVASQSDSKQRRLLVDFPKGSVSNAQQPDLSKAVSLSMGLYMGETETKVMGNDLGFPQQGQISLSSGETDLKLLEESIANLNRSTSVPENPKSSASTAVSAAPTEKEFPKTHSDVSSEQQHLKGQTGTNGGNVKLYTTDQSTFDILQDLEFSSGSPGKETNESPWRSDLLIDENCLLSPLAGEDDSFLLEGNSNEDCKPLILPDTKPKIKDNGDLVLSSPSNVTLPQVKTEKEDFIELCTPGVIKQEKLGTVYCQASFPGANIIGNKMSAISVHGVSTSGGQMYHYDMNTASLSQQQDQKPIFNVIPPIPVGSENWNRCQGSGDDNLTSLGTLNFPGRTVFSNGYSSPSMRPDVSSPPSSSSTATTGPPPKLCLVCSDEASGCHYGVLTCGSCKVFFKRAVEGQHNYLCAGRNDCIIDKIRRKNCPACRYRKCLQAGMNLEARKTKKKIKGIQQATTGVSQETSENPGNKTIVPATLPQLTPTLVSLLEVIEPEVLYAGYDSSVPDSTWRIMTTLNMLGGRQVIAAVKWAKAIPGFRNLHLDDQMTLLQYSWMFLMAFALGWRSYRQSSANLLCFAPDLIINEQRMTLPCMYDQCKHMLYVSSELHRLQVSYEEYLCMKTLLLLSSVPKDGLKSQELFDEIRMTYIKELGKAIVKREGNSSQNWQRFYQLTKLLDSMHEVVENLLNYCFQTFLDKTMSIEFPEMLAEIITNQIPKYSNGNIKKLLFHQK
Procedure, shortened: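 Agonist-mode qHTS in HeLa cells stably expressing a glucocorticoid-response-element beta-lactamase reporter. Fluorescence intensity read with FRET substrate (2 h, room temperature) after 18 h compound treatment at 37 C.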

[14] = qHTS assay for identifying genotoxic compounds that show differential cytotoxicity against isogenic chicken DT40 cell lines with known DNA damage response pathways - Rev3 mutant cell line (AID 743014); further: nearly all actives have a fitted effect of over 55% in size; further: potency means the concentration at half of the fitted maximal effect
[15] = target: Androgen receptor (Homo sapiens) (UniProt P10275); test: qHTS assay to identify small molecule antagonists of the androgen receptor (AR) signaling pathway (AID 743035; active means well fitted inhibition curve with a large enough effect in the signal ratio in the repeat runs, not every such curve was filed as active; the % refers to the signal ratio)
Sequence of Androgen receptor (Homo sapiens) (P10275 whole entry, looked up): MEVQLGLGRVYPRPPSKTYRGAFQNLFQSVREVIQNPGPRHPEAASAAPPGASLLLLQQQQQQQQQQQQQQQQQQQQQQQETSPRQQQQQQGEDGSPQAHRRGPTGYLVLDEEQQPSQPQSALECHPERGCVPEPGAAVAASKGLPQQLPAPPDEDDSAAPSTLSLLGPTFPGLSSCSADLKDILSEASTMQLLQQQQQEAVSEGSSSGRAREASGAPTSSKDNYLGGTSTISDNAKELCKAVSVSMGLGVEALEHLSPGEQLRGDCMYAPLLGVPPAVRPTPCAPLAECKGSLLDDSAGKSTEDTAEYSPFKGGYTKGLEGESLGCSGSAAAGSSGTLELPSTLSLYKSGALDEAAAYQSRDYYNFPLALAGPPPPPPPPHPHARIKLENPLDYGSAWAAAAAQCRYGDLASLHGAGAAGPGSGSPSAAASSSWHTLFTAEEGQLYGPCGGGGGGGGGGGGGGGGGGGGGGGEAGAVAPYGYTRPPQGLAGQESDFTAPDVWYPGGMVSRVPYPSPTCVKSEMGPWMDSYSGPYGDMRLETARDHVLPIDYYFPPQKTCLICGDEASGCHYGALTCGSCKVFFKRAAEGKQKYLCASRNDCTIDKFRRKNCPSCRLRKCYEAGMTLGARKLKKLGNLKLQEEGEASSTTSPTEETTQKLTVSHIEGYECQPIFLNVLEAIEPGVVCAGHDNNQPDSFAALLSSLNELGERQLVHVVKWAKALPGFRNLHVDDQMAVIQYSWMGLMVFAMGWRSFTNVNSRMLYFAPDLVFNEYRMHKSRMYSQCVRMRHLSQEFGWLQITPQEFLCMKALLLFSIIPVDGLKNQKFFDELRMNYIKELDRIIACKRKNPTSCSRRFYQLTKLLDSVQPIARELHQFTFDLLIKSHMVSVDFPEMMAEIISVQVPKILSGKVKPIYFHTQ
Procedure, shortened: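 Antagonist mode: AR-bla HEK293 cells co-treated with test compounds and agonist R1881 for 16 h at 37C, 5% CO2. Beta-lactamase activity read as FRET fluorescence after 2 h room-temperature substrate loading.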

[16] = target: Androgen receptor (Homo sapiens) (UniProt P10275); test: qHTS assay to identify small molecule agonists of the androgen receptor (AR) signaling pathway using the MDA cell line (AID 743040; further: nearly all actives have a fitted effect of over 20% in size)
Procedure, shortened: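 Cell-based luciferase reporter: MDA-kb2, MMTV promoter (AR + GR response elements). 16 h compound exposure at 37C; ONE-Glo, 30 min RT, luminescence.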

[17] = target: Androgen receptor (Homo sapiens) (UniProt P10275); test: qHTS assay to identify small molecule antagonists of the androgen receptor (AR) signaling pathway using the MDA cell line (AID 743042; further: nearly all actives have a fitted effect of over 55% in size)
Procedure, shortened: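 MDA-kb2 cells (human breast carcinoma, stably carrying an MMTV-luciferase reporter responsive to AR and GR) were plated at 3,000 cells/well and preincubated 5 hr at 37C, then given compound plus R1881 agonist for 16 h. ONE-Glo luminescence was read.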

[18] = qHTS assay to identify small molecule antagonists of the thyroid receptor (TR) signaling pathway - cell viability counter screen (AID 743064); further: nearly all actives have a fitted effect of over 50% in size
Procedure, shortened: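 GH3.TRE-Luc rat pituitary cells dosed after 4 hr plating, co-stimulated with T3 at 1 nM final, incubated 23.5 h at 37 C. Viability measured in the same wells by CellTiter-Fluor fluorescence after 30 min further at 37 C.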

[19] = qHTS assay to test for compound auto fluorescence at 460 nm (blue) in HepG2 cell free culture (AID 720685)
Procedure, shortened: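 Cell-free plates of MEM plus 10% FBS received 23 nL compound or DMSO vehicle; blue-channel (405/460 nm) intensity scored against triamterene as reference fluorophore.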

[20] = target: Glucocorticoid receptor (Homo sapiens) (UniProt P04150); test: qHTS assay to identify small molecule antagonists of the glucocorticoid receptor (GR) signaling pathway (AID 720692; active means well fitted inhibition curve with a large enough effect in the signal ratio in the repeat runs, not every such curve was filed as active; the % refers to the signal ratio)
Procedure, shortened: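 Inhibition of dexamethasone-driven (5 nM final) beta-lactamase expression was measured in GRE-reporter HeLa cells over 18 h at 37C. Fluorescence was read after 2 h with the B/G FRET substrate at room temperature.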
On the % scale 0 is the no-effect control and ±100 the full control effect.

NC(=O)N1c2ccccc2CC(=O)c2ccccc21
active: Potency [9] 5.96 µM | Potency [10] 5.96 µM
inactive: outcome [1] | outcome [2] | outcome [3] | outcome [4] | outcome [5] | outcome [6] | outcome [7] | outcome [8] | outcome [11] | Potency [12]

CCCCCCCCCC[N+](C)(C)[O-]
inactive: outcome [1] | outcome [2] | outcome [3] | outcome [4] | outcome [5] | outcome [6] | outcome [7] | Potency [13] | outcome [8] | outcome [11] | Potency [15] | Potency [16] | outcome [17] | Potency [18]
active: Potency [9] 24.3 µM | Potency [14] 13.7 µM

CCCO[Si](OCCC)(OCCC)OCCC
inactive: outcome [1] | outcome [2] | outcome [3] | outcome [5] | outcome [19] | outcome [6] | outcome [7] | Potency [20] | outcome [8] | Potency [9] | Potency [10] | outcome [11] | Potency [12] | Potency [18]

CC(=O)c1cnccn1
inactive: outcome [1] | outcome [2] | outcome [3] | outcome [5] | outcome [6] | outcome [7] | Potency [13] | Potency [20] | outcome [8] | Potency [9] | Potency [14] | Potency [10] | outcome [11] | Potency [18]

CC1CCC(CO)CC1 (configuration not stated)
inactive: outcome [1] | outcome [2] | outcome [3] | outcome [5] | outcome [19] | outcome [6] | outcome [7] | outcome [8] | Potency [9] | Potency [14] | Potency [10] | outcome [11] | Potency [15] | Potency [16] | outcome [17] | Potency [18]

CN(C)C(=O)Oc1ccc[n+](C)c1
inactive: outcome [1] | outcome [3] | outcome [4] | outcome [5] | outcome [19] | outcome [6] | outcome [7] | Potency [20] | outcome [8] | Potency [9] | Potency [14] | Potency [10] | outcome [11]
active: Potency [13] 26.8 µM

CN1[C@@H]2CC[C@H]1CC(OC(=O)C(O)c1ccccc1)C2 (some centres not stated)
inactive: outcome [1] | outcome [3] | outcome [5] | outcome [6] | outcome [7] | outcome [8] | Potency [9] | Potency [14] | Potency [10] | outcome [11] | Potency [12]

CC(=O)N[C@H]1[C@H]([C@H](O)[C@H](O)CO)OC(C(=O)O)=C[C@@H]1N=C(N)N
inactive: outcome [1] | outcome [3] | outcome [4] | outcome [5] | outcome [19] | outcome [6] | outcome [7] | Potency [13] | Potency [20] | outcome [8] | Potency [9] | Potency [10] | outcome [11] | Potency [15] | Potency [16] | Potency [12] | outcome [17] | Potency [18]

CCC(C)(CN(C)C)OC(=O)c1ccccc1 (configuration not stated)
inactive: fluorescence, % of fluorescein [1] -0.0159% [at 18.6 µM] | activity change [3] -0.158% [at 18.6 µM] | fluorescence, % of fluorescent control [4] -0.827% [at 18.6 µM] | fluorescence, % of Rose Bengal [5] -0.0837% [at 18.6 µM] | fluorescence, % of fluorescent control [19] 0.131% [at 18.6 µM] | fluorescence, % of fluorescein control [6] 0.0276% [at 18.6 µM] | fluorescence, % of fluorescent control [7] -0.0227% [at 18.6 µM] | Potency [20] | outcome [8] | outcome [11] | Potency [12] | Potency [18]
